# Laboratory results published in the supplement of paper PMC6124720.
# Values without a mark were called inactive.
# System: Pseudogymnoascus destructans 20631-21
# Assay: growth activity index (DuctApe, 0 = no growth, 9 = maximal growth) (index 0-9); higher = more fungal growth (less inhibition), active = 0 or less; extreme values may be limits of the assay
# Settings: concentration level (1-4, increasing; Biolog proprietary): 2; temperature: 13 °C; YPD
# 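Also: biolog Phenotype Microarray plates PM21–25, OD595 followed daily over 11 days, growth curves converted to index, mean of two independent experiments.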
row,Compound,growth activity index
1,CN(CC[C@H](N)CC(=O)N[C@H]1C=C[C@H](n2ccc(N)nc2=O)O[C@@H]1C(=O)O)C(=N)N [Blasticidin S] (Biolog plate: PM24),4.33
2,O=[Se]([O-])[O-].[Na+].[Na+] [Sodium Selenite] (Biolog plate: PM21),5.25
3,[Cl][Cr]([Cl])[Cl] [Chromium (III) chloride] (Biolog plate: PM23),4
4,"Nc1ncn[nH]1 [3-Amino-1,2,4-triazole] (Biolog plate: PM22)",0 (active)
5,C[n+]1ccc(-c2cc[n+](C)cc2)cc1 [Methyl viologen] (Biolog plate: PM24),0 (active)
6,[Cl][Ni][Cl] [Nickel chloride] (Biolog plate: PM21),4.25
7,C[C@@H]1C[C@@H]([C@H](O)CC2CC(=O)NC(=O)C2)C(=O)[C@@H](C)C1 [Cycloheximide] (Biolog plate: PM22),4
8,[N-]=[N+]=[N-] [Sodium Azide] (Biolog plate: PM23),1
9,CCCC1COC(Cn2cncn2)(c2ccc(Cl)cc2Cl)O1 (stereo not drawn) [Propiconazole] (Biolog plate: PM24),2
10,CC1C=CC=CCCC=CC=CC=CC=CC(OC2OC(C)C(O)C(N)C2O)CC2OC(O)(CC(O)C(O)CCC(O)CC(O)CC(O)CC(=O)OC(C)C(C)C1O)CC(O)C2C(=O)O (stereo not drawn) [Nystatin] (Biolog plate: PM21),0 (active)
11,[Na+].[Na+].[O]=[Cr](=[O])([O-])[O][Cr](=[O])(=[O])[O-] [Sodium Dichromate] (Biolog plate: PM21),5
12,CCCCC(C#N)(Cn1cncn1)c1ccc(Cl)cc1 (stereo not drawn) [Myclobutanil] (Biolog plate: PM22),0.667
13,[N-]=[N+]=CC(=O)OC[C@H](N)C(=O)O [Azaserine] (Biolog plate: PM22),4.33
14,[K+].[K+].[O]=[Cr](=[O])([O-])[O-] [Potassium Chromate] (Biolog plate: PM24),4
15,O=[As][O-].[Na+] [Sodium Arsenite] (Biolog plate: PM23),4.67
16,Nc1ccncc1 [4-Aminopyridine] (Biolog plate: PM25),4
17,N#CO [Sodium Cyanate] (Biolog plate: PM23),4.67
18,O=[Se](=O)([O-])[O-].[Na+].[Na+] [Sodium Selenate] (Biolog plate: PM23),4
19,O=[As]([O-])([O-])[O-].[Na+].[Na+].[Na+] [Sodium Arsenate] (Biolog plate: PM22),4.33
20,[O-][I+3]([O-])([O-])O [Sodium metaperiodate] (Biolog plate: PM23),2
21,[Cl][Cd][Cl] [Cadmium Chloride] (Biolog plate: PM23),2
22,N.N.[Cl][Pt][Cl] [Cisplatin] (Biolog plate: PM24),4.67
23,CCCCCCCCCCCCCCCC[n+]1ccccc1 [Cetylpyridinium chloride] (Biolog plate: PM21),0 (active)
24,CNC1CC(N)C(O)C(OC2OC(CO)C(O)C3OC4(OC(C(N)CO)C(O)C(O)C4O)OC23)C1O (stereo not drawn) [Hygromycin B] (Biolog plate: PM25),2

# Same assay, conditions: concentration level (1-4, increasing; Biolog proprietary): 3; temperature: 13 °C; YPD
row,Compound,growth activity index
1,CN(CC[C@H](N)CC(=O)N[C@H]1C=C[C@H](n2ccc(N)nc2=O)O[C@@H]1C(=O)O)C(=N)N [Blasticidin S] (Biolog plate: PM24),4
2,O=[Se]([O-])[O-].[Na+].[Na+] [Sodium Selenite] (Biolog plate: PM21),6
3,[Cl][Cr]([Cl])[Cl] [Chromium (III) chloride] (Biolog plate: PM23),2
4,"Nc1ncn[nH]1 [3-Amino-1,2,4-triazole] (Biolog plate: PM22)",0 (active)
5,C[n+]1ccc(-c2cc[n+](C)cc2)cc1 [Methyl viologen] (Biolog plate: PM24),0.333
6,[Cl][Ni][Cl] [Nickel chloride] (Biolog plate: PM21),4.5
7,C[C@@H]1C[C@@H]([C@H](O)CC2CC(=O)NC(=O)C2)C(=O)[C@@H](C)C1 [Cycloheximide] (Biolog plate: PM22),4.33
8,[N-]=[N+]=[N-] [Sodium Azide] (Biolog plate: PM23),0 (active)
9,CCCC1COC(Cn2cncn2)(c2ccc(Cl)cc2Cl)O1 (stereo not drawn) [Propiconazole] (Biolog plate: PM24),1
10,CC1C=CC=CCCC=CC=CC=CC=CC(OC2OC(C)C(O)C(N)C2O)CC2OC(O)(CC(O)C(O)CCC(O)CC(O)CC(O)CC(=O)OC(C)C(C)C1O)CC(O)C2C(=O)O (stereo not drawn) [Nystatin] (Biolog plate: PM21),0 (active)
11,[Na+].[Na+].[O]=[Cr](=[O])([O-])[O][Cr](=[O])(=[O])[O-] [Sodium Dichromate] (Biolog plate: PM21),5
12,CCCCC(C#N)(Cn1cncn1)c1ccc(Cl)cc1 (stereo not drawn) [Myclobutanil] (Biolog plate: PM22),0 (active)
13,[N-]=[N+]=CC(=O)OC[C@H](N)C(=O)O [Azaserine] (Biolog plate: PM22),4.67
14,[K+].[K+].[O]=[Cr](=[O])([O-])[O-] [Potassium Chromate] (Biolog plate: PM24),4
15,O=[As][O-].[Na+] [Sodium Arsenite] (Biolog plate: PM23),4.33
16,Nc1ccncc1 [4-Aminopyridine] (Biolog plate: PM25),4.33
17,N#CO [Sodium Cyanate] (Biolog plate: PM23),4.33
18,O=[Se](=O)([O-])[O-].[Na+].[Na+] [Sodium Selenate] (Biolog plate: PM23),2.67
19,O=[As]([O-])([O-])[O-].[Na+].[Na+].[Na+] [Sodium Arsenate] (Biolog plate: PM22),4
20,[O-][I+3]([O-])([O-])O [Sodium metaperiodate] (Biolog plate: PM23),4.33
21,[Cl][Cd][Cl] [Cadmium Chloride] (Biolog plate: PM23),0.667
22,N.N.[Cl][Pt][Cl] [Cisplatin] (Biolog plate: PM24),4
23,CCCCCCCCCCCCCCCC[n+]1ccccc1 [Cetylpyridinium chloride] (Biolog plate: PM21),0 (active)
24,CNC1CC(N)C(O)C(OC2OC(CO)C(O)C3OC4(OC(C(N)CO)C(O)C(O)C4O)OC23)C1O (stereo not drawn) [Hygromycin B] (Biolog plate: PM25),1
